Screening results: PubChem BioAssay, several laboratories
Compounds with a hit are over-represented: about 4.4% of the library has one in this group of screens.
NFkB transloc pot: enhancers of NFkB p65 translocation in HUVEC – imaging, IL-1B stimulus, high-content imaging, primary screen; 0.3% of 94,000 active; HUVEC IL-1B NFkB p65 nuclear translocation imaging; activation, % at 2 µM;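 active = activation above 40%, about the mean plus 3 SD, also judged a hit on visual image review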;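 note: percent activation is computed from the nuclear over cytoplasmic p65 intensity ratio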
IL1B cytotox: cytotoxicity in IL-1B stimulated HUVEC, primary screen, cytotoxicity control for IL-1B NFkB translocation project, imaging, Hoechst nuclear count, IL-1B stimulus | HUVEC cell count loss | cell count reduction, % at 2 µM | 0.41% of 94,000 active | AID 845, 2007;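 active = cell count reduction more than 3 SD above the screen-wide mean, cut at about 70% in these data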
NFkB transloc inh: inhibitors of IL-1B driven NFkB p65 nuclear import, primary screen, imaging, HUVEC, IL-1B stimulus, high-content imaging; HUVEC IL-1B NFkB p65 nuclear translocation imaging; inhibition, % at 2 µM; 0.43% of 94,000 active;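 active = inhibition above about 30% together with a positive call from visual inspection of the well image, limit read from the data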;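 note: nuclear over cytoplasmic p65 intensity ratio measured by imaging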
Cav32 inh: Cav3.2 calcium influx blockers – cell-based, Fluo-4 calcium fluorescence, FDSS, MLSMR library, primary screen; Voltage-dependent T-type calcium channel subunit alpha-1H (Homo sapiens), O95180; Cav3.2-expressing cells; active compounds read low; B-score at 10 µM; 4% of 100,000 active; AID 449739, 2010;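 active = single-dose well whose peak fluorescence ratio is a statistical outlier from its plate by either plate-standardised score or position-corrected B-score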
A number is an active result; – = inactive; · = no result shown.

SMILES	NFkB transloc pot	IL1B cytotox	NFkB transloc inh	Cav32 inh
CCOC(=O)CN(C(=O)CSc1nnc2c(n1)[nH]c1c(C)cc(C)cc12)c1ccccc1	–	–	–	–
CCn1c(SCC(=O)Nc2cc3oc4ccccc4c3cc2OC)nnc1-c1cccs1	41	–	–	–
COc1ccc(S(=O)(=O)Nc2cccc(NC(C)=O)c2)cc1	–	–	–	–
O=C1COc2ccc(C(=O)c3ccccc3C(=O)NCc3ccccc3)cc2N1	–	–	–	-7.2
O=C(CN1CCN(c2cccc(C(F)(F)F)c2)CC1)Nc1cccc(C(F)(F)F)c1	–	–	–	-5.46
CC(C)C(C(=O)Nc1ccc(S(=O)(=O)N2CCOCC2)cc1)N1C(=O)c2ccccc2C1=O (stereo not drawn)	–	–	–	–
Cc1cc(C)n2nc(SCC(=O)N/N=C/c3cccc(Br)c3)nc2n1	136	–	–	–
N#Cc1cnn(-c2nc(SCc3ccccc3)nc3sc4c(c23)CCCC4)c1N	–	–	–	-5
CCCCn1c2c(c(=O)n(C)c1=O)C(CC(=O)OCC(=O)Nc1cccc(C(F)(F)F)c1)C(=O)N2 (stereo not drawn)	–	–	–	–
CCOC(=O)Nc1nnc(-c2ccc(OC)c(OC)c2)s1	–	–	–	–
COc1ccc2sc3c(=O)[nH]c4ccccc4c3c2c1	43.4	–	–	–
OC(COc1c(Cl)cc(Cl)cc1Cl)CN1CCCCC1 (stereo not drawn)	–	–	–	-2.9
C/C(=C\C(=O)c1ccc(Cl)cc1)NCc1ccc2c(c1)OCO2	–	–	–	–
O=C(Nc1nc(-c2ccccc2)cs1)C1CCCN(S(=O)(=O)c2cccc([N+](=O)[O-])c2)C1 (stereo not drawn)	–	–	–	-6.1
COc1ccc(CNCc2ccco2)cc1OCc1ccccc1	–	–	–	–
CCOc1ccc(N(C(C)C(=O)NC(C)CC)S(C)(=O)=O)cc1 (stereo not drawn)	–	–	–	–
C=CCn1c(SCC(=O)Nc2cc3oc4ccccc4c3cc2OC)nnc1-c1cnccn1	–	–	–	-4.2
O=C(c1ccc(Cl)c(S(=O)(=O)NCc2ccco2)c1)N1CCN(c2ccc(F)cc2)CC1	–	–	36	–
CCn1c(COc2ccc(Cl)cc2)nnc1SCc1nc2ccccc2[nH]1	–	–	–	–
COc1cccc(NC(=O)N2CCN(c3cccc(C)c3C)CC2)c1	–	–	–	-7
COc1ccc(NS(=O)(=O)c2c(C)cc(C)cc2C)cc1	–	–	–	-6.1
Cc1ccnc(NC(=O)COc2ccc3oc4c(c3c2)CCCC4)c1	–	–	–	–
CN(CCOc1ccc(-c2ccn(S(=O)(=O)c3c(Cl)cccc3Cl)n2)cc1)c1ccccn1	–	–	–	–
CC1CCN(C(=O)CSc2nnc(Cc3cc(=O)[nH]c(=O)[nH]3)n2-c2ccc(Cl)cc2)CC1	–	–	–	–
COc1ccc(C[C@H]2CN3C(=NC[C@H]3C)N2CCNC(=O)c2ccc(C)c(Br)c2)cc1	·	·	·	–
SMILES	NFkB transloc pot	IL1B cytotox	NFkB transloc inh	Cav32 inh
C=CCn1c(SCC(=O)N(C)C2CCS(=O)(=O)C2)nnc1-c1ccncc1 (stereo not drawn)	–	–	–	·
Cc1nc(SCC(=O)NCc2ccco2)[nH]c(=O)c1C	–	–	–	–
CCOC(=O)C1CCCN(C(=S)Nc2cc(C)cc(C)c2)C1 (stereo not drawn)	–	–	–	–
O=C(NCc1cccs1)c1nc2c(nnn2Cc2ccccc2Cl)c(=O)[nH]1	–	–	–	-4.5
O=C(Nc1ccccc1)c1sc2cc(C(F)(F)F)cnc2c1-c1cccs1	–	–	–	–
COc1ccc(NC(=O)C(NC(C)=O)C(=O)NCc2ccc(F)cc2)cc1 (stereo not drawn)	–	–	–	·
CCCNC(=O)c1c(N)n(-c2cc(OC)cc(OC)c2)c2nc3ccccc3nc12	·	·	·	-6.5
CC(C)(C)OC(=O)N[C@@H](Cc1ccccc1)c1nnc(S(=O)(=O)Cc2ccccc2)o1	–	–	38.4	–
c1ccc(C2Nc3ccccc3-c3nc4ccccc4n32)cc1 (stereo not drawn)	–	–	–	–
NS(=O)(=O)c1ccc(CNC(=O)CC23CC4CC(CC(C4)C2)C3)cc1	–	–	32.0	·
CC(C)Oc1ccc(CNC(=S)N/N=C/c2ccc([N+](=O)[O-])cc2)cc1	–	–	–	–
N#Cc1c(NCCO)nc(NCc2ccccc2)c2c1CCN(Cc1ccccc1)C2	–	–	–	-3.6
CCCCCn1c(N2CCN(c3cccc(Cl)c3)CC2)nc2c1c(=O)[nH]c(=O)n2C	–	–	–	-5.44
CNc1ccc(C(O)(C(F)(F)F)C(F)(F)F)cc1C(O)(C(F)(F)F)C(F)(F)F	–	–	–	-7.1
O=C(NCCCn1ccnc1)C1c2ccccc2Oc2ccccc21	–	–	–	–
Cc1nnc(NC(=O)C2c3ccccc3Oc3ccccc32)s1	–	–	–	–
Cc1cc(C(=O)NCc2ccc(S(N)(=O)=O)cc2)c(C)o1	–	–	–	–
COc1ccc(CCN2C(=O)CC(C(N)=O)SC2=Nc2ccccc2)cc1OC (stereo not drawn)	–	–	–	–
Cc1cc(C)n(CC2CC(=O)N(c3ccc(Cl)c(Cl)c3)C2=O)n1 (stereo not drawn)	·	·	·	–
O=C(CSc1nnc(COc2ccccc2)n1-c1ccccc1)c1ccccc1	–	–	–	-6.1
O=C(CSC1=NCCS1)Nc1ccc(S(=O)(=O)NC2CCCCC2)cc1	–	–	–	–
CCOc1ccc(N(C(C)C(=O)N/N=C(\C)c2cccc(NC(=O)c3ccccc3)c2)S(C)(=O)=O)cc1 (stereo not drawn)	–	–	–	-10
CCOC(=O)c1c(C)[nH]c(C(=O)C(C)OC(=O)c2cccc(OCc3c(C)noc3C)c2)c1C (stereo not drawn)	–	–	–	-4.72
Cc1cc(C)c(S(=O)(=O)c2ccccc2)c(N(C)C)n1	–	–	–	–
CC1=C(C(=O)OCC(C)C)C23C(=O)c4ccccc4C2(O1)OC(N)=C3C#N (stereo not drawn)	–	–	–	–
SMILES	NFkB transloc pot	IL1B cytotox	NFkB transloc inh	Cav32 inh
CC(C)=CC(=O)OCC(=O)Nc1ccc(Cl)cn1	–	–	–	–
C=CCc1ccc(OCCOCCOc2ccc(C)cc2[N+](=O)[O-])c(OC)c1	–	–	–	-5.5
COCCCNC(=O)c1nc2c(nnn2Cc2cc(C)ccc2C)c(=O)[nH]1	41	93	–	–
O=C(C1Cc2ccccc2CN1S(=O)(=O)c1cccs1)N1CCCCCC1 (stereo not drawn)	–	–	–	–
Cc1ccc(NC(=O)CS(=O)CC(=O)N(c2ccc(C)cc2)C(C)C(=O)NC2CCCCC2)cc1 (stereo not drawn)	–	–	–	-7.3
O=C(N/N=C/C1C(c2ccccc2)C1(Cl)Cl)c1cccc(Br)c1 (stereo not drawn)	–	–	–	-6.73
COc1ccc(C2CC(c3cccs3)=NN2c2nc(-c3ccccc3)cs2)cc1OC (stereo not drawn)	–	–	–	–
O=C(CSc1ccc(Cl)cc1)N1CCN(c2ccc(Cl)cc2[N+](=O)[O-])CC1	–	–	–	-3.79
Cc1cc(C(F)(F)F)n(-c2nc(C(=O)Nc3ccccc3Oc3ccccc3)cs2)n1	–	–	–	-4.4
CC(=O)c1cccc(NC(=O)NCc2cccs2)c1	46	–	–	–
CC(=O)Nc1ccc(NC(=O)CN2CCN(c3cccc(C(F)(F)F)c3)CC2)cc1	–	–	34.2	–
O=C(Nc1ccccc1)c1ccc(Cn2cc(C(F)(F)F)ccc2=O)cc1	–	–	–	–
